In PubChem BioAssay one finds composite z-score data, which are given here for 28 molecules.

In the test the target is Albumin (Bos taurus) (UniProt P02769). The test can be described thus: compounds binding labelled BSA control protein – biochemical, small-molecule microarray, Alexa647 label, 635/667 nm fluorescence, artefact control for SMM control protein annotation, profiling panel (AID 1118).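 Further: score merges 667 nm emission intensity and signal-to-noise per printed compound spot.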 The settings on record: BSA-A647 binding, fluorescence 635 nm, higher = more signal.
Albumin (Bos taurus), sequence (P02769 whole entry, looked up): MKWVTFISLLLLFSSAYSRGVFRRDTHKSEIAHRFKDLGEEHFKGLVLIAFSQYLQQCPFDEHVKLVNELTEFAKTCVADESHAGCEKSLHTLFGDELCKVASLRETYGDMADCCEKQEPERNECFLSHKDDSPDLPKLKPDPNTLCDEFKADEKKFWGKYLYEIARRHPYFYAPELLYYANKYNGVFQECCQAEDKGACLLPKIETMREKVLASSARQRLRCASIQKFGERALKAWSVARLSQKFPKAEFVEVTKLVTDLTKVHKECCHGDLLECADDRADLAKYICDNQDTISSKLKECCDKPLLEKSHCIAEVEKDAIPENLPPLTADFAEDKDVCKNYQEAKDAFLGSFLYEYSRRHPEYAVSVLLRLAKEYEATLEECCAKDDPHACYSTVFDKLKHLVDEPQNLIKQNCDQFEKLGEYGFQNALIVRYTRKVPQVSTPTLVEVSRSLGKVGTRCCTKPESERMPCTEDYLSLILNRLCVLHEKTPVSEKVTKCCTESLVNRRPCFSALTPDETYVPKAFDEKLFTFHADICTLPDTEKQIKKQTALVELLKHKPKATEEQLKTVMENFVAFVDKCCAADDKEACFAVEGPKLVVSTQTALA
Take `CCCN1C(=O)[C@]2(CCS(=O)(=O)c3ccccc3)N=C(c3ccc(OCCCO)cc3)O[C@@H]2c2ccccc21`: the composite z-score was 0.414.

Consider `CC(C)(C)C(=O)N[C@@H](c1ccc(Cl)cc1)[C@]1(C)C[C@H]1C1CCCCC1`, for which the composite z-score was 0.886.

As for `COc1cc(CO)cc(I)c1O[C@H]1C=C(C(=O)NCCO)C[C@@H](N(CCN2CCOCC2)C(=O)C2CCOC2)[C@@H]1O` (stereo partly drawn), the composite z-score was -1.02.

In turn, `C[C@]1(C(=O)NC2CC2)c2ccccc2C(=O)N(Cc2cc(C(F)(F)F)cc(C(F)(F)F)c2)[C@H]1c1ccc(CO)cc1` yielded a composite z-score of -0.0744.

On to `COCCOC(=O)N1C(=O)[C@@]2(c3ccccc31)[C@H](c1ccccc1OCCO)N1[C@H](c3ccccc3)[C@H](c3ccccc3)OC(=O)[C@H]1[C@@H]2C(=O)Nc1nc2ccccc2s1`, for which the composite z-score was 0.665.

In turn, `CC(=O)NCCCC[C@@H]1NC(=O)[C@@H]2C[C@H](C(=O)NCCCCCCNC(=O)CS)[C@H](c3cccc(OCCO)c3)N2C1=O` showed a composite z-score of -0.133.

The molecule `CCCCC(=C=CC[C@@H](O)c1ccccc1OCCO)CCO` had a composite z-score of 0.694.

`C=C(COC)/C(=C/C[C@H](OC(=O)c1ccncc1)c1ccc(OCCO)cc1)c1cnc2ccccc2c1` yielded a composite z-score of 0.808.

`COC(=O)[C@@]1(Cc2ccc(F)cc2)[C@@H]2[C@@H](CC(=O)[C@H]2CC(=O)C(=O)N(C)C)CN1C(=O)c1ccccc1` displayed a composite z-score of 0.998.

On to `NCCCCCNC(=O)[C@@H]1C[C@@H]2C(=O)N[C@@H](Cc3ccccc3)C(=O)N2[C@@H]1c1cccc(OCCO)c1`, for which the composite z-score came to 0.654.

`Cc1ccc(C(C)CC(O)C2C=CC3C(=O)N(C)C(=O)C3N2NC(=O)OC(C)(C)C)o1` (stereo not drawn) showed a composite z-score of 1.01.

The molecule `COCCOC(=O)N1C(=O)[C@@]2(c3cc(C#Cc4ccc(OC)cc4)ccc31)[C@H](c1ccc(O)cc1)N1[C@H](c3ccccc3)[C@H](c3ccccc3)OC(=O)[C@H]1[C@@H]2C(=O)NC[C@H](O)c1ccccc1` registered a composite z-score of 0.298.

Regarding `O=C(C1N=C(c2ccc(OCCCO)cc2)N(c2ccccc2)O1)N1CCOCC1` (stereo not drawn), the composite z-score is 0.709.

Consider `O=C1O[C@@H](c2ccccc2)[C@@H](c2ccccc2)N2[C@@H](c3ccc(OCCO)cc3)[C@]3(C(=O)Nc4ccccc43)[C@@H](C(=O)NC[C@H](O)c3ccccc3)[C@H]12`, for which the composite z-score turned out to be 0.393.

`O=C(O)[C@@]1(CCS(=O)(=O)c2ccccc2)COC(c2ccc(OCCCO)cc2)=N1` displayed a composite z-score of -0.344.

Consider `O=C1O[C@H](c2ccccc2)[C@H](c2ccccc2)N2[C@H]1[C@@H](C(=O)O)[C@]1(C(=O)Nc3ccc(C#CCCO)cc31)[C@H]2c1ccc(O)cc1`, for which the composite z-score was determined as 0.279.

Molecule `O=C1C2C=CC(C(O)C(c3ccccc3)c3ccccc3)N(n3cnnc3)C2C(=O)N1Cc1ccccc1` (stereo not drawn) registered a composite z-score of 0.057.

Turning to `CCOC(=O)C[C@H]1[C@H](OC(=O)c2ccc(C(=O)c3ccccc3)cc2)[C@@H](NC(=O)c2ccc(-c3ccccc3)cc2)c2cc(OCCCO)ccc2N1C(=O)c1ccccc1`, the composite z-score came to 0.0256.

`CN1C(=O)[C@]2(Cc3ccccc3)N=C(c3ccc(OCCCO)cc3)O[C@@H]2c2ccccc21` gave a composite z-score of 0.18.

`CC(CO)N1C(=O)[C@@H]2C3C(=O)OCCC/C=C\[C@H]3OC23C=CCN(c2ccc4ccccc4c2)C(=O)[C@@H]13` (stereo partly drawn) had a composite z-score of 0.611.

As to `Cc1ccc(S[C@]2(C(=O)NC3CC3)CC(=O)N(C3Cc4ccccc4C3)[C@@H]2c2ccc(CO)cc2)cc1`, the composite z-score was determined as 0.79.

The molecule `COCCOC(=O)N1C(=O)[C@@]2(c3cc(C#CC4=CCCCC4)ccc31)[C@H](C(=O)Nc1nc3ccccc3s1)[C@H]1C(=O)O[C@H](c3ccccc3)[C@H](c3ccccc3)N1[C@@H]2c1ccc(OCCO)cc1` gave a composite z-score of 0.1.

With `CC(C)C[C@@H]1NC(=O)[C@H]2C[C@@H](C(=O)NCCCCCCN)[C@@H](c3ccc(O)cc3)N2C1=O`, the composite z-score amounted to 0.0662.

With `C=CCN(Cc1ccccc1)C(=O)C(c1cccs1)N(CCOCCO)C(=O)/C=C\C(=O)O` (stereo not drawn), the composite z-score is -0.462.

Take `O=C1OCCC/C=C\[C@H]2OC34C=CCN(CCN5CCOCC5)C(=O)[C@H]3N(CCCO)C(=O)[C@@H]4C12` (stereo partly drawn): the composite z-score was -0.843.

`[N-]=[N+]=NCc1ccccc1C[C@]1(C(=O)N2CCOCC2)N=C(c2ccc(OCCCO)cc2)O[C@H]1c1ccccc1N=[N+]=[N-]` returned a composite z-score of 0.889.

On to `C=CCNC(=O)[C@H]1[C@@H]2C(=O)O[C@@H](c3ccccc3)[C@@H](c3ccccc3)N2[C@@H](c2ccccc2OCCO)[C@]12C(=O)Nc1ccc(C#CC3=CCCCC3)cc12`, for which the composite z-score came to 0.039.

Regarding `C=CCN1C(=O)[C@@]2(O[C@@H](CCO)[C@H]([Si](C)(C)c3ccc(OC)cc3)[C@H]2C)c2cc(NC(=O)c3ccc(OC)cc3)ccc21`, the composite z-score worked out at 0.317.
